# Records with an inconclusive call do not appear. A call without a number means that no potency is given here. Calls of active or inactive are those of the source. Calls come from the whole dose curve; as a rule, active = well fitted inhibition curve with a large enough effect; inconclusive = small, poorly fitted or top-dose-only effect, or effect the other way; inactive = no such curve, though single readings can be large or run the other way.
# Experiment: High Content Imaging Cell-Based qHTS for Inhibitors of the mTORC1 Signaling Pathway in MEF Cells (AID 2667)
# Settings: series mostly up to 38.3 µM
# Description: NIH Molecular Libraries Probe Production Centers Network [MLPCN]
# NIH Chemical Genomics Center [NCGC]
# Assay Submitter (PI): Blenis, John; Hoffman, Greg; Harvard University
# NCGC Assay Overview: The mammalian target of rapamycin (mTOR) is an intracellular serine/threonine kinase Aberrant regulation of mTOR signaling plays a causative role in a number of human diseases, including cancer, benign tumors such as lymphangioleiomyomatosis (LAM) and Tuberous Sclerosis Complex (TSC), and metabolic diseases such as diabetes and obesity. This project aims to identify inhibitors of ribosomal protein S6 (rpS6) phosphorylation. The phosphorylation of rpS6 is a key event downstream of mTOR activation. The assay uses a phospho-specific antibody of phospho-rpS6 to detect inhibitors of mTOR activation. Mutations in the Tsc1 and Tsc2 genes are the underlying genetic lesions responsible for TSC, causing constitutive activation of the mTORC1 pathway and leading to profound effects on cell metabolism. Aberrant metabolism in cancer has recently received significant attention as a target to develop therapeutic agents in the treatment of cancer.1 As Tsc2-/- cells have lost the ability to respond to energy and growth factor deprivation, these cells are unable to properly down regulate cellular biosynthetic processes in response to metabolic stress, and are thus extremely sensitive to glucose deprivation-induced death.2 A central goal of this project is to explore the unique cell survival and metabolic properties of cells with Tsc1 or Tsc2 by screening for compounds that selectively target the Tsc2-/- MEFs by screening both Tsc2-/- and WT MEF cell lines. We hope to better understand these aspects of TSC physiology in order to exploit them for therapeutic benefit.
# NCGC IN Cell Assay Protocol:
# For quantitative high throughput analysis of mTORC1 signaling, we developed a cell-based assay for immuno-fluorescence based detection of rpS6 phosphorylation on the Acumen Explorer that will be used a platform for the primary small molecule screen. Mouse embryonic fibroblasts (MEFs) are cultured in 1536-well plates using DMEM + 10% FBS. Twenty-four hrs after plating, test compounds (solubilized in DMSO) are delivered and incubated with the cells for 24 hrs at 37 degree Celsius. Following the incubation, media with compound is aspirated and the cells are fixed in 4% paraformaldehyde (PFA) containing PBS + 0.2% TX-100. Next, PFA is aspirated, cells are washed two times with PBS plus 0.2% TX-100 and the cells are blocked for 1 hr at room temperature (blocking buffer: LiCOR Blocking Buffer plus 0.2% TX-100). This is followed by aspiration and staining with Alexa-488 conjugated-phospho-rpS6 Ser235/236 antibody for 2 hours at room temperature (Cell Signaling Technology # 4803, 1:50 dilution in blocking buffer). Cells are washed two times with PBS plus 0.2% TX-100, and stained with 10 uM propidium iodide (PI) for 20-25 minutes for cell number measurement (1:500 dilution of Hoescht staining is also added for IN Cell imaging). Active wells which are selected (based on Acumen results) are imaged on the IN Cell 1000 (GE Healthcare) using the D360/40X and HQ480/40X excitation filters for the Hoechst and Alexa-488 cytoplasmic stains, respectively. The fluorescence emission filters used were HQ460/40M and HQ535/50M for the Hoechst and Alexa-488 cytoplasmic stains, respectively. The normalized phospho-S6 staining is calculated as the ratio of […] for the single concentration rapamycin control ([…] nM) and DMSO columns. […] Inhibition of the pathway is defined based on the normalized phospho-S6 intensity in rapamycin treated cells. Each treatment is reported as the % positive cells in the well, where thresholds are defined by selecting wells with the highest and lowest signal and differentiating between the % non-active and % active populations. […]
# Potency is the fitted concentration of half-maximal effect.
row,SMILES,Potency
1,CCC(NC(C)C)C(O)c1ccc(O)c(O)c1 (configuration not stated),inactive
2,CCCn1c(=O)[nH]c(=O)c2[nH]cnc21,inactive
3,N[C@H](CO)C(=O)O,inactive
4,COc1cc(NS(C)(=O)=O)ccc1Nc1c2ccccc2nc2ccccc12,3.69 µM (active)
5,C[C@]12CC[C@@H]3c4ccc(O)cc4CC[C@H]3[C@@H]1CC[C@@H]2O,inactive
6,CC(C)C[C@H]1C(=O)N2CCC[C@H]2[C@]2(O)O[C@](NC(=O)[C@@H]3C=C4c5cccc6[nH]c(Br)c(c56)C[C@H]4N(C)C3)(C(C)C)C(=O)N12,inactive
7,N[C@@H](Cc1cnc[nH]1)C(=O)O,inactive
8,C[C@@H]1C(=O)NC2=Nc3cccc(Cl)c3CN21,inactive
9,C[N+]1(CCCCC[N+]2(C)CCCC2)CCCC1,inactive
10,COC(=O)[C@H]1[C@H]2C[C@H]3c4[nH]c5ccccc5c4CCN3C[C@H]2CC[C@@H]1O,inactive
11,COc1cc2c(cc1O)CC[C@@H]1[C@@H]2CC[C@]2(C)[C@@H](O)CC[C@@H]12,inactive
12,CC(C)COC(=O)OCN1C(=O)CN(CCN2CC(=O)N(COC(=O)OCC(C)C)C(=O)C2)CC1=O,inactive
13,Nc1cc(Cl)c(NC2=NCCN2)c(Cl)c1,inactive
14,O=C(O)c1cc2cc(Cc3cccnc3)ccc2o1,inactive
15,CNCCC(Oc1ccccc1C)c1ccccc1 (configuration not stated),inactive
16,Oc1ccc(O)cc1,inactive
17,C1CCc2nnnn2CC1,inactive
18,CC1(C)CCC(NC(=O)[C@@H](N)CCC(=O)O)CC1,inactive
19,CCCC1O[C@@H]2C[C@H]3[C@@H]4CCC5=CC(=O)C=C[C@]5(C)[C@H]4[C@@H](O)C[C@]3(C)[C@]2(C(=O)CO)O1 (some centres not stated),inactive
20,CC(CCc1ccccc1)NCC(O)c1ccc(O)c(C(N)=O)c1 (configuration not stated),inactive
21,CC(=O)O[C@H]1C[C@@H]2CC[C@@H]3[C@H](CC[C@@]4(C)[C@H]3C[C@H]([N+]3(C)CCCCC3)[C@@H]4OC(C)=O)[C@@]2(C)C[C@@H]1[N+]1(C)CCCCC1,inactive
22,O=C1CCC(c2ccc(-n3ccnc3)cc2)=NN1,inactive

# From PubChem BioAssay (NCATS)
